{"source": "PubChem BioAssay AID651699", "about": "(Sanford-Burnham Center for Chemical Genomics, 2012)", "note": "The campaign covered roughly 360,000 compounds. About 2,100 (0.58%) were called active. The list comes from a sample in which actives are over-represented; it also holds similar structures and randomly drawn compounds. Unmarked numbers belong to inactive results. Cut-off read from the data, not from the text of the source: active = inhibition above about 36%; inactive = the rest."}
{"biological_target": "NEDD8-conjugating enzyme Ubc12 (Homo sapiens) + NEDD8-activating enzyme E1 regulatory subunit (Homo sapiens) (UniProt P61081+Q13564)", "sequence (P61081 whole entry, looked up)": "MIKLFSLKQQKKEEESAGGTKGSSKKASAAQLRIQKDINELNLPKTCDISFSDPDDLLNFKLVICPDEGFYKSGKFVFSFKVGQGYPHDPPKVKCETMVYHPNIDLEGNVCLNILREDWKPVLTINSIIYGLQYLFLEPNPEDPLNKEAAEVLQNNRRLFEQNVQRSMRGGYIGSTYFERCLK", "sequence (Q13564 whole entry, looked up)": "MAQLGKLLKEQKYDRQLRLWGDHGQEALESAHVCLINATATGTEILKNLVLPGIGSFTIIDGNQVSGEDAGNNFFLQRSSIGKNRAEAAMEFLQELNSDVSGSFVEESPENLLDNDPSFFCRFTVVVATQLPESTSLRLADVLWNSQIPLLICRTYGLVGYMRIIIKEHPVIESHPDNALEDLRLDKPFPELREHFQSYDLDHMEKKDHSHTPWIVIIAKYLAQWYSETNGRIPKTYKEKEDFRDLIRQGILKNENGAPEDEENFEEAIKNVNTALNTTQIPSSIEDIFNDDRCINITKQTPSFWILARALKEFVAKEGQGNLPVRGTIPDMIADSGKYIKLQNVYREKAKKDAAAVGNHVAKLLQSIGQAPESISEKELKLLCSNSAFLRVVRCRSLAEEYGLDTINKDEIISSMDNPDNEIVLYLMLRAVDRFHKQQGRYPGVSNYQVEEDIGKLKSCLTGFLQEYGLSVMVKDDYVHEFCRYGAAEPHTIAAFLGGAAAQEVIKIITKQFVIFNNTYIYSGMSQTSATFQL", "assay": "inhibitors of cullin neddylation, primary screen, biochemical, TR-FRET, uHTS, NAE and Ubc12 (AID 651699)", "conditions": "at 25 µM, active compounds read high"}
{"smiles": "OCC[C@H]1C[C@H](O)[C@@H](O)[C@]2(Cc3ccccc3CO2)O1", "inhibition": "-28.9%"}
{"smiles": "C[C@H](O)[C@@H]1C(=O)N2CCc3ccc(N4CCOCC4)cc3[C@@H]2C[C@@H]1N(C)C(=O)C(C)(C)C", "inhibition": "22%"}
{"smiles": "O=S(=O)(NCCCN1CCOCC1)c1ccc(F)c(Cl)c1", "inhibition": "-7.79%"}
{"smiles": "Cc1cc(NC(=O)c2ccccc2C)no1", "inhibition": "-11.1%"}
{"smiles": "O=C(C1CC1)N1N=C(c2ccc(Br)cc2)CC1(O)C(F)(F)F", "note": "(stereo not drawn)", "inhibition": "-17%"}
{"smiles": "CC1=CC(C)(C)N(C(=O)CSc2nnc(-c3ccccc3)o2)c2ccc(C)cc21", "inhibition": "-0.38%"}
{"smiles": "CNC(=S)NNC(=O)c1oc2nc(-c3ccccc3)cc(-c3ccco3)c2c1N", "inhibition": "29.8%"}
{"smiles": "COc1ccc(C2C(C#N)=C(N)N(c3ncn[nH]3)C3=C2C(=O)CCC3)cc1", "note": "(stereo not drawn)", "inhibition": "-6.24%"}
{"smiles": "CCSC1=NCCN1S(=O)(=O)c1ccc(F)cc1", "inhibition": "8.82%"}
{"smiles": "COc1cccc(C2CC(c3cccs3)=NN2C(=O)CSC2=NCCS2)c1OC", "note": "(stereo not drawn)", "inhibition": "47.3% (active)"}
{"smiles": "CCOC(=O)[C@]12CCC=C1N(Cc1ccco1)C(=O)[C@H](CC(=O)NCc1cccc(C(F)(F)F)c1)C2", "inhibition": "5.67%"}
{"smiles": "CC(C)Cn1cnc2c1c(=O)n(CC(=O)NN)c(=O)n2Cc1ccccc1", "inhibition": "3.73%"}
{"smiles": "CCSC1=NCCN1C(=O)c1ccc(S(=O)(=O)N(CC)CC)cc1", "inhibition": "-10.5%"}
{"smiles": "O=C(c1ccc(Cl)cc1)N1N=C(c2ccccn2)CC1(O)C(F)(F)F", "note": "(stereo not drawn)", "inhibition": "46% (active)"}
{"smiles": "CC(C(=O)NC1CCCCC1)N1C(=O)c2cccc3cccc1c23", "note": "(stereo not drawn)", "inhibition": "39.6% (active)"}
{"smiles": "CCCCNS(=O)(=O)c1ccc(S(=O)(=O)n2cnc3ccccc32)cc1", "inhibition": "-2.84%"}
{"smiles": "COc1ccc(/C=C/C(=O)OCC(=O)N2CCN(S(=O)(=O)c3ccc(C)cc3C)CC2)cc1OC", "inhibition": "24.4%"}
{"smiles": "COc1cccc(Cn2cc(/C=N/NC(=O)c3cc(O)cc(O)c3)c3ccccc32)c1", "inhibition": "57.8% (active)"}
{"smiles": "COc1cc(F)c(C2=CC(=O)CC(C)(C)C2)cc1F", "inhibition": "-23.8%"}
{"smiles": "Cc1ccc(-n2c(SCC(=O)Nc3ncc(Cl)cc3Cl)nc3ccccc32)cc1", "inhibition": "3.23%"}
{"smiles": "CCN(CC(=O)NCc1cccs1)c1nnnn1-c1ccccc1", "inhibition": "0.19%"}
{"smiles": "CCOCCCNC(=O)C(NC(=O)CNC(=O)c1ccccc1)c1ccc(C)cc1", "note": "(stereo not drawn)", "inhibition": "2.03%"}
{"smiles": "O=C(Cn1nnc(-c2ccccc2)n1)N/N=C/c1ccc(-c2ccc(Cl)cc2)o1", "inhibition": "28.8%"}
{"smiles": "C=CCn1c(COc2cccc3cccnc23)nnc1SCC(=O)OC", "inhibition": "46.5% (active)"}
{"smiles": "O=S(=O)(Nc1ccccn1)c1cccc(S(=O)(=O)c2ccc(Cl)cc2)c1", "inhibition": "-0.91%"}
{"smiles": "CCOc1ccc2[nH]c(=O)c(CN(Cc3nnnn3CCc3ccccc3)CC3CCCO3)cc2c1", "note": "(stereo not drawn)", "inhibition": "44% (active)"}
{"smiles": "O=S(=O)(NC1CC2CCC1C2)c1ccc(Cl)cc1", "note": "(stereo not drawn)", "inhibition": "-2.94%"}
{"smiles": "N#Cc1ccccc1CN1C(=O)S/C(=C/c2cccn2-c2cccc(C(=O)O)c2)C1=O", "inhibition": "-29.6%"}
{"smiles": "CCCCc1cc2c(s1)CCCC/C2=N/O", "inhibition": "-11.4%"}
{"smiles": "Cc1ccc(C)c(NC(=O)COC(=O)CSc2ccccc2)c1", "inhibition": "4.31%"}
{"smiles": "CCOc1ccc2[nH]c(=O)c(C(c3nnnn3CCOC)N3CCOCC3)cc2c1", "note": "(stereo not drawn)", "inhibition": "46% (active)"}
{"smiles": "O=C(NCC1CCCO1)c1cc2c([nH]c3ccccc32)c(-c2ccc(F)cc2)n1", "note": "(stereo not drawn)", "inhibition": "21%"}
{"smiles": "COc1ccc2oc(C(=O)N(CC(C)C)C3CCS(=O)(=O)C3)c(C)c2c1", "note": "(stereo not drawn)", "inhibition": "2.83%"}
{"smiles": "CCCn1nc(NS(=O)(=O)c2ccc(F)cc2)c2cc3ccccc3nc21", "inhibition": "-5.34%"}
{"smiles": "COc1ccccc1/C=C/C1=NC(=C\\N(C)C)/C(=O)O1", "inhibition": "54% (active)"}
{"smiles": "Cc1ccc2[nH]c3c(=O)n(CC(=O)NCCc4ccc(Cl)cc4)ncc3c2c1", "inhibition": "-2.38%"}
{"smiles": "COc1cccc(C2c3[nH]c4ccccc4c3CCN2Cc2cccc(C)n2)c1", "note": "(stereo not drawn)", "inhibition": "48.7% (active)"}
{"smiles": "COc1cc(C2C(C(=O)c3cccs3)=C(O)C(=O)N2CCN2CCOCC2)ccc1OCCC(C)C", "note": "(stereo not drawn)", "inhibition": "-13.5%"}
{"smiles": "CN(C)CC/C=C1\\c2ccccc2CSc2ccccc21", "inhibition": "6.08%"}
{"smiles": "CCOc1cc(C(=O)Nc2c(C)ccc3nsnc23)cc(OCC)c1OCC", "inhibition": "41.7% (active)"}
{"smiles": "COc1ccc(OC)c(NC(=O)CSc2nc(N)c(-c3ccccc3)c(=O)[nH]2)c1", "inhibition": "26.4%"}
{"smiles": "CCOc1ccc(NC(=O)C2CCCN(C(=O)Nc3ccccc3)C2)cc1", "note": "(stereo not drawn)", "inhibition": "-6.95%"}
{"smiles": "CC(Oc1ccc(F)cc1)C(=O)Nc1ccccc1C(=O)NC1CC1", "note": "(stereo not drawn)", "inhibition": "4.37%"}
{"smiles": "COc1ccc(C(=O)NC(C)c2nccs2)cc1OC1CCN(C(C)C)CC1", "note": "(stereo not drawn)", "inhibition": "-0.68%"}
{"smiles": "COc1ccc(-n2nc(C(=O)NCC(=O)N3CCN(c4ccccc4OC)CC3)c3ccccc3c2=O)c(OC)c1", "inhibition": "6.66%"}
{"smiles": "COc1ccc(CN(CC(=O)NC2CCCC2)C(=O)CCC(=O)Nc2cc(C)on2)cc1", "inhibition": "6.41%"}
{"smiles": "CCC(C)(C(=O)NC1CCCC1)N(C(=O)CNC(C)=O)c1ccc(C)cc1", "note": "(stereo not drawn)", "inhibition": "-5.51%"}
{"smiles": "COC(=O)c1ccc2nc(-c3ccc(F)cc3)c(Cc3ccc(C)cc3)n2c1", "inhibition": "36.3%"}
{"smiles": "COc1ccc(C2C(C(C)=O)=C(O)C(=O)N2CCc2c[nH]c3ccccc23)cc1", "note": "(stereo not drawn)", "inhibition": "-15.3%"}
{"smiles": "Cc1noc(C)c1COc1ccc2ccc(=O)oc2c1", "inhibition": "42.9% (active)"}
{"smiles": "COc1cc(S(=O)(=O)N2CCOCC2)ccc1NC(=O)COc1ccc(N(C)S(=O)(=O)c2ccc(C)cc2)cc1", "inhibition": "-8.3%"}
{"smiles": "O=C(Nc1c(-c2ccccc2)nc2c(Br)cc(Br)cn12)c1ccco1", "inhibition": "-168%"}
{"smiles": "O=C(NC(=S)Nc1ccc(Cl)c(C(=O)O)c1)c1cncc(Br)c1", "inhibition": "-4.06%"}
{"smiles": "O=C1c2cccc3cccc(c23)N1CN1CCN(c2ccccn2)CC1", "inhibition": "38.1% (active)"}
{"smiles": "CC(OC(=O)c1cc2ccccc2o1)C(=O)Nc1ccc(N2CCOCC2)cc1", "note": "(stereo not drawn)", "inhibition": "2.93%"}
{"smiles": "CCOC(=O)CSc1nc2c(c(=O)n(Cc3ccccc3Cl)c(=O)n2C)n1C", "inhibition": "-3.76%"}
{"smiles": "O=C(NCc1cccc(Cl)c1)C1=CC=CN2CCS(=O)(=O)N=C12", "inhibition": "33% (active)"}
{"smiles": "O=C(CCl)NNc1cccc(Cl)n1", "inhibition": "3.4%"}
{"smiles": "CC(=O)Nc1nc(C)c(-c2csc(Nc3ccc(S(N)(=O)=O)cc3)n2)s1", "inhibition": "77% (active)"}
{"smiles": "COC(=O)c1ccc2nc(-c3ccc(Cl)cc3)c(Cc3cccc(F)c3)n2c1", "inhibition": "25.5%"}
{"smiles": "COC(=O)C1=CN(Cc2ccc(OC)cc2)C=C(C(=O)OC)C1c1ccc(O)c(OC)c1", "inhibition": "40.7% (active)"}
{"smiles": "CCOc1ccc(NS(=O)(=O)c2ccc(C)c(C(N)=O)c2)cc1", "inhibition": "-4.92%"}
{"smiles": "COCCn1nnnc1C(c1cc2ccc(OC)cc2[nH]c1=O)N1CCc2ccccc2C1", "note": "(stereo not drawn)", "inhibition": "-11.9%"}
{"smiles": "Cc1ccc(C(CNC(=O)Nc2cccc(C)c2)N2CCN(C)CC2)cc1", "note": "(stereo not drawn)", "inhibition": "-3.56%"}
{"smiles": "O=C(O)CCc1nc2cc(Cl)ccc2n(Cc2ccccc2)c1=O", "inhibition": "9.12%"}
{"smiles": "Cc1cc(N)n2nc(-c3ccc(C(C)(C)C)cc3)cc2n1", "inhibition": "40.5% (active)"}
{"smiles": "Cc1ccc2nsnc2c1NC(=O)c1ccccc1[N+](=O)[O-]", "inhibition": "-26.4%"}
{"smiles": "Cc1cc(=O)[nH]c(Nc2cccc(Br)c2)n1", "inhibition": "-6.28%"}
{"smiles": "O=C(Nc1c(Br)cc2c(c1Br)Cc1ccccc1-2)C(F)(F)F", "inhibition": "-31.9%"}
{"smiles": "COc1ccc(N(CC(=O)N/N=C/c2cccs2)S(=O)(=O)c2ccc(OC)c(OC)c2)cc1", "inhibition": "-15.8%"}
{"smiles": "CC(=O)Nc1cc(-c2ccc(N3CCN(C)CC3)cc2)cn2c(-c3ccc(F)cc3)cnc12", "inhibition": "42.2% (active)"}
{"smiles": "O=C(CNC(=O)c1ccccc1Br)NNC(=O)c1cccs1", "inhibition": "7.39%"}
{"smiles": "COC(=O)c1sc(-c2ccc(C(C)(C)C)cc2)cc1NC(=O)/C=C/C(=O)O", "inhibition": "-17%"}
{"smiles": "Cc1cc(C)c(-c2c(O)c3ccccc3n(C)c2=O)c(C)c1", "inhibition": "43.4% (active)"}
{"smiles": "COCc1ccc(C(=O)N2CCc3c([nH]c4ccccc34)C2c2ccccn2)s1", "note": "(stereo not drawn)", "inhibition": "-1.93%"}
{"smiles": "CC1CCCCC1NC(=O)Cn1cnc2c1c(=O)n(C)c(=O)n2C", "note": "(stereo not drawn)", "inhibition": "5.44%"}
{"smiles": "COC(=O)C1=CN(c2ccc(F)c(F)c2)C=C(C(=O)OC)C1c1ccc([N+](=O)[O-])cc1", "inhibition": "-12.5%"}
{"smiles": "O=C(NCc1cccc(Cl)c1)C1CCC(=O)N(C2CC2)C1", "note": "(stereo not drawn)", "inhibition": "-4.68%"}
{"smiles": "COc1ccccc1N(C)S(=O)(=O)c1ccc(Cl)c(C(=O)Nc2ccncc2)c1", "inhibition": "13.9%"}
{"smiles": "CNC(=O)c1csc(Cc2c(Cl)sc3ccc(Cl)cc23)n1", "inhibition": "-6.49%"}
{"smiles": "COc1ccc(S(=O)(=O)N2CCN(C)CC2)c(C)c1", "inhibition": "-9.29%"}
{"smiles": "Cn1c(=O)c(C(=O)Nc2ncccn2)c(O)c2ccccc21", "inhibition": "27.6%"}
{"smiles": "CCOC(=O)c1cnc(SCC(=O)Nc2cccc(OC)c2)nc1N", "inhibition": "-0.72%"}
{"smiles": "CCCNC(=O)CCn1nc(-c2ccccc2)c2ccccc2c1=O", "inhibition": "-0.32%"}
{"smiles": "Cc1nc2ccc(S(=O)(=O)NC(C(=O)N3CCCCCC3)C(C)C)cc2s1", "note": "(stereo not drawn)", "inhibition": "1.31%"}
{"smiles": "COc1ccc(OC)c(C(C)NC(=S)Nc2ccc(S(=O)(=O)Nc3ncccn3)cc2)c1", "note": "(stereo not drawn)", "inhibition": "5.42%"}
{"smiles": "Cc1ccc2occ(/C=N/NC(=O)c3ccccc3C)c(=O)c2c1", "inhibition": "42.8% (active)"}
{"smiles": "CN(Cc1nc2ccccc2c(=O)[nH]1)Cc1cc(=O)oc2ccc3ccccc3c12", "inhibition": "10.8%"}
{"smiles": "CCOc1ccc(N(C(=O)c2snc(C(N)=O)c2N)C(C(=O)NCC2CCCO2)c2c[nH]c3ccccc23)cc1", "note": "(stereo not drawn)", "inhibition": "7.52%"}
{"smiles": "O=C(O)C(F)(F)C(NCc1ccccc1)c1ccccc1", "note": "(stereo not drawn)", "inhibition": "-2.55%"}
{"smiles": "Cc1ccc(NC(=O)CN(C)C(=O)COC(=O)C(C)(C)Oc2ccc(Cl)cc2)cc1", "inhibition": "9.98%"}
{"smiles": "COc1cc2c(cc1NC(=O)COC(=O)/C=C/c1ccccc1)oc1ccccc12", "inhibition": "29.1%"}
{"smiles": "O=C(OCCOCn1cc(Br)c(=O)[nH]c1=O)c1ccccc1", "inhibition": "1.74%"}
